This is an account of results in PubChem BioAssay (NCI).

Compounds without any hit were thinned out: in the full panel of roughly 83,000, 20% have a hit.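 For each line, cells grew in 96-well plates with the test compound present at a single concentration for 48 hours.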 Values without a mark were called inactive. Active and inactive are the calls of the source. Rule for the calls: active = growth percent below 10; inactive = the rest.

The assay relates to HL-60(TB) leukemia. Briefly: NCI-60 one-dose screen, 48 h (100 = growth as untreated, 0 = no growth, -100 = all killed). Particulars: 10 µM unless noted.
Take `Cc1nn(-c2ccccc2)c(Oc2ccccn2)c1-c1nc2ccccc2s1`: the growth is 85.3%. On to `COc1ccc(SC2c3cc(OC)c(OC)cc3Oc3nc(N)c(C#N)c(N)c32)cc1` (centres undefined), for which the growth was -51.5% (active). As for `CCOc1ccc(Nc2nc(-c3c(C)nc4ncccn34)cs2)cc1`, the figure is -34.1% (active). Then `Cc1ccc2c3c(c(=O)[nH]c2c1)C1(C(C#N)=C(N)O3)c2cc(Br)ccc2-c2ccc(Br)cc21`, with 83.7%; and `CC(C)(C)n1cc(-c2ccnc(NCCNS(=O)(=O)c3ccc(C(F)(F)F)cc3)c2)c(-c2cccc(O)c2)n1`, with 29.3%.

On to `CCOC(=O)c1c(C)c2c(n1C)CSc1cc(C(=O)c3ccccc3)c(=O)[nH]c1-2`, for which the growth is 74.7% [100 µM]. Then `CCOC(=O)c1nc2c3ccccc3ccn2c1C(=O)OCC`, with 97.1%. Then `O=C(CSc1nnc(-c2ccc(NC(=O)c3cccnc3)cc2)o1)N[C@@H](Cc1ccc(O)cc1)C(=O)O`, with 99.4%. Turning to `CCCCCCCCCCCCc1ccc([N+](CC)(CC)CC)cc1`, the growth was -10.9% (active). As for `Cn1cc(-c2cc3ncnc(Nc4ccc(CC(=O)Nc5cc(C(C)(C)C)on5)cc4)c3s2)cn1`, the growth was 57.5%.

`O=c1oc2ccc(-c3ccc(F)cc3F)cc2c(=O)n1-c1ccc(Cl)c(C(F)(F)F)c1`: the growth is 1.69% (active). As for `CCCCCCN(CCCCCC)C(=N)c1ccnc2ccccc12`, the figure is 43.2%. For the molecule `NNC(=O)c1nc(N)n(-c2ccc(S(N)(=O)=O)cc2)n1`, the growth was 99.5%.

For `CCC1OC(OC)C=CC1=O` (centres undefined), the growth is 77%.
